Test results taken from PubChem BioAssay AID1159580 (chemical genetic matrix, 2015).
Out of some 5,500 compounds screened, about 2,000 (36%) were called active. Roughly 18% stayed inconclusive and do not appear here. The list shows a part of the results. Unmarked numbers belong to inactive results. Cut-off read from the data, not from the text of the source: active = normalized growth mostly below about 0.91 (no sharp cut-off); inconclusive = no clear call, values can overlap the other calls; inactive = mostly above about 0.92.

Experiment: chemical genetic growth profiling, strain panel (AID 1159580);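 note: tested at 20 µM; growth read once vehicle control cultures reached saturation at 30 °C; 1 = growth at the plate median or of vehicle wells; lower values mean less growth of the strain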
Details: growth OD

CC12CCCC(O)(C1)C1CC(C)(C)C1CC2 (configuration not stated)
normalized growth (S. cerevisiae deletion strains, locus YJR066W, strain TOR1, hits give low values): 0.95
normalized growth (S. cerevisiae deletion strains, locus YKL009W, strain mrt4, hits give low values): 1.02
normalized growth (S. cerevisiae deletion strains, locus YKL068W, hits give low values): 1.01
normalized growth (S. cerevisiae deletion strains, locus YKL085W, strain MDH1 (second series), hits give low values): 0.998
normalized growth (S. cerevisiae deletion strains, locus YKL085W, strain MDH1, hits give low values): 0.998
normalized growth (S. cerevisiae deletion strains, locus YKL160W, strain elf1, hits give low values): 0.954
normalized growth (S. cerevisiae deletion strains, locus YKR001C, strain vps1, hits give low values): 1.02
normalized growth (S. cerevisiae deletion strains, locus YKR026C, strain gcn3, hits give low values): 0.999
normalized growth (S. cerevisiae deletion strains, locus YKR091W, strain srl3, hits give low values): 0.991
normalized growth (S. cerevisiae deletion strains, locus YLL001W, strain dnm1, hits give low values): 0.925
normalized growth (S. cerevisiae deletion strains, locus YLL026W, hits give low values): 0.982
normalized growth (S. cerevisiae deletion strains, locus YLL041C, strain sdh2, hits give low values): 0.982
normalized growth (S. cerevisiae deletion strains, locus YLR027C, strain aat2, hits give low values): 0.948
normalized growth (S. cerevisiae deletion strains, locus YLR039C, strain RIC1, hits give low values): 0.972
normalized growth (S. cerevisiae deletion strains, locus YLR058C, strain SHM2, hits give low values): 1.01
normalized growth (S. cerevisiae deletion strains, locus YLR102C, strain apc9, hits give low values): 1.01
normalized growth (S. cerevisiae deletion strains, locus YLR113W, strain HOG1, hits give low values): 0.939
normalized growth (S. cerevisiae deletion strains, locus YLR221C, strain rsa3, hits give low values): 0.983
normalized growth (S. cerevisiae deletion strains, locus YLR258W, strain gsy2, hits give low values): 0.961
normalized growth (S. cerevisiae deletion strains, locus YLR262C, strain YPT6 (second series), hits give low values): 0.878
normalized growth (S. cerevisiae deletion strains, locus YLR262C, strain YPT6, hits give low values): 1.01
normalized growth (S. cerevisiae deletion strains, locus YLR268W, strain sec22, hits give low values): 0.992
normalized growth (S. cerevisiae deletion strains, locus YLR320W, strain mms22, hits give low values): 0.937
normalized growth (S. cerevisiae deletion strains, locus YLR342W, strain FKS1, hits give low values): 0.918
normalized growth (S. cerevisiae deletion strains, locus YLR357W, strain rsc2, hits give low values): 0.984
normalized growth (S. cerevisiae deletion strains, locus YLR370C, strain arc18, hits give low values): 0.981
normalized growth (S. cerevisiae deletion strains, locus YLR371W, strain rom2, hits give low values): 1.01
normalized growth (S. cerevisiae deletion strains, locus YLR384C, strain iki3, hits give low values): 1.01
normalized growth (S. cerevisiae deletion strains, locus YLR418C, strain cdc73, hits give low values): 1.1
normalized growth (S. cerevisiae deletion strains, locus YML016C, strain PPZ1, hits give low values): 1.01
normalized growth (S. cerevisiae deletion strains, locus YML032C, strain rad52, hits give low values): 1.02
normalized growth (S. cerevisiae deletion strains, locus YML120C, strain ndi1, hits give low values): 1
normalized growth (S. cerevisiae deletion strains, locus YML124C, strain tub3, hits give low values): 1.01
normalized growth (S. cerevisiae deletion strains, locus YMR058W, strain fet3, hits give low values): 0.985
normalized growth (S. cerevisiae deletion strains, locus YMR078C, strain ctf18, hits give low values): 1.02
normalized growth (S. cerevisiae deletion strains, locus YMR125W, strain sto1, hits give low values): 0.974
normalized growth (S. cerevisiae deletion strains, locus YMR129W, hits give low values): 1.01
normalized growth (S. cerevisiae deletion strains, locus YMR205C, strain PFK2, hits give low values): 0.861 (active)
normalized growth (S. cerevisiae deletion strains, locus YMR223W, strain ubp8, hits give low values): 1.02
normalized growth (S. cerevisiae deletion strains, locus YMR231W, strain pep5, hits give low values): 0.996
normalized growth (S. cerevisiae deletion strains, locus YMR263W, strain SAP30, hits give low values): 1.01
normalized growth (S. cerevisiae deletion strains, locus YMR307W, strain GAS1, hits give low values): 0.968
normalized growth (S. cerevisiae deletion strains, locus YNL067W, strain RPL9B, hits give low values): 1.02
normalized growth (S. cerevisiae deletion strains, locus YNL071W, strain lat1, hits give low values): 0.859 (active)
normalized growth (S. cerevisiae deletion strains, locus YNL153C, strain GIM3, hits give low values): 1.02
normalized growth (S. cerevisiae deletion strains, locus YNL183C, strain NPR1, hits give low values): 0.953
normalized growth (S. cerevisiae deletion strains, locus YNL209W, strain ssb2, hits give low values): 1
normalized growth (S. cerevisiae deletion strains, locus YNL233W, strain BNI4, hits give low values): 1.02
normalized growth (S. cerevisiae deletion strains, locus YNL248C, strain rpa49, hits give low values): 1.01
normalized growth (S. cerevisiae deletion strains, locus YNL250W, strain rad50, hits give low values): 1.04
normalized growth (S. cerevisiae deletion strains, locus YNL271C, strain bni1, hits give low values): 0.998
normalized growth (S. cerevisiae deletion strains, locus YNL298W, strain CLA4, hits give low values): 0.993
normalized growth (S. cerevisiae deletion strains, locus YNL307C, strain MCK1, hits give low values): 1.02
normalized growth (S. cerevisiae deletion strains, locus YNL322C, strain KRE1 (second series), hits give low values): 0.974
normalized growth (S. cerevisiae deletion strains, locus YNL322C, strain KRE1, hits give low values): 1.01
normalized growth (S. cerevisiae deletion strains, locus YNR049C, strain mso1, hits give low values): 1
normalized growth (S. cerevisiae deletion strains, locus YNR052C, strain pop2, hits give low values): 1.03
normalized growth (S. cerevisiae deletion strains, locus YOL012C, strain htz1): 1.39
normalized growth (S. cerevisiae deletion strains, locus YOL147C, strain pex11, hits give low values): 0.997
normalized growth (S. cerevisiae deletion strains, locus YOR001W, strain rrp6, hits give low values): 1.05
normalized growth (S. cerevisiae deletion strains, locus YOR061W, strain CKA2, hits give low values): 1
normalized growth (S. cerevisiae deletion strains, locus YOR069W, strain VPS5, hits give low values): 1.01
normalized growth (S. cerevisiae deletion strains, locus YOR070C, strain gyp1, hits give low values): 0.975
normalized growth (S. cerevisiae deletion strains, locus YOR080W, strain dia2, hits give low values): 1.01
normalized growth (S. cerevisiae deletion strains, locus YOR083W, strain WHI5, hits give low values): 0.956
normalized growth (S. cerevisiae deletion strains, locus YOR106W, strain vam3, hits give low values): 0.986
normalized growth (S. cerevisiae deletion strains, locus YOR136W, strain idh2, hits give low values): 1.01
normalized growth (S. cerevisiae deletion strains, locus YOR144C, strain elg1, hits give low values): 1
normalized growth (S. cerevisiae deletion strains, locus YOR184W, strain ser1, hits give low values): 0.978
normalized growth (S. cerevisiae deletion strains, locus YOR231W, strain MKK1, hits give low values): 0.973
normalized growth (S. cerevisiae deletion strains, locus YOR265W, strain rbl2, hits give low values): 0.999
normalized growth (S. cerevisiae deletion strains, locus YOR270C, strain vph1, hits give low values): 0.709 (active)
normalized growth (S. cerevisiae deletion strains, locus YOR290C, strain snf2, hits give low values): 0.954
normalized growth (S. cerevisiae deletion strains, locus YOR316C, strain cot1, hits give low values): 1.01
normalized growth (S. cerevisiae deletion strains, locus YPL051W, strain arl3, hits give low values): 0.939
normalized growth (S. cerevisiae deletion strains, locus YPL055C, strain LGE1, hits give low values): 1.01
normalized growth (S. cerevisiae deletion strains, locus YPL078C, strain atp4, hits give low values): 0.941
normalized growth (S. cerevisiae deletion strains, locus YPL106C, strain sse1, hits give low values): 0.892
normalized growth (S. cerevisiae deletion strains, locus YPL240C, strain hsp82, hits give low values): 0.991
normalized growth (S. cerevisiae deletion strains, locus YPL241C, strain CIN2, hits give low values): 0.999
normalized growth (S. cerevisiae deletion strains, locus YPL256C, strain CLN2, hits give low values): 0.958
normalized growth (S. cerevisiae deletion strains, locus YPR119W, strain clb2, hits give low values): 1.02
normalized growth (S. cerevisiae deletion strains, locus YPR141C, strain kar3, hits give low values): 1
normalized growth (S. cerevisiae deletion strains, locus YPR163C, strain tif3, hits give low values): 1.02
normalized growth (S. cerevisiae deletion strains, locus YPR167C, strain met16, hits give low values): 1.01
normalized growth (S. cerevisiae deletion strains, strain wtn01, hits give low values): 1.01
normalized growth (S. cerevisiae strains, strain wild type, hits give low values): 1.01
